Most compounds without a hit are left out; they make up all but 2.7% or so of the library.
IDH1 R132H inh = human IDH1 R132H inhibition | IDH1-R132H enzyme, NADPH consumption, diaphorase/resazurin fluorescence | Potency, µM (series often up to 76.6 µM), inactives show at the top dose activity change, negative = inhibition, hits mostly inhibitors | 390,000 compounds, 0.093% hits | AID 602179; further: potency means the concentration at half of the fitted maximal effect; on the % scale 0 is the no-effect control and ±100 the full control effect; nearly all actives have a fitted effect of over 65% in size
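IDH1-R132H (0.5 ug/mL) preincubated 30 min with compound, then NADPH (0.016 mM) and alpha-KG (2 mM) added; 80 min at RT, pH 7.5. Remaining NADPH coupled via diaphorase/resazurin to fluorescence (540/590 nm); concentration-response curves normalized to no-enzyme control.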
Nrf2 inh = Nrf2 pathway inhibition; A549 ARE-Fluc reporter, luciferase luminescence, 18-24 h; Potency, µM (doses to about 46 µM), for the others: at the highest dose activity change, negative = inhibition, hits mostly inhibitors; 360,000 compounds, 2.1% hits; AID 504444; further: potency means the concentration at half of the fitted maximal effect; on the % scale 0 is the no-effect control and ±100 the full control effect; nearly all actives have a fitted effect of over 60% in size
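Reporter: ARE-Fluc in A549. Exposure: 18-24 h, 37 °C, 5% CO2, 5% FBS OPTI-MEM. Readouts: fluorescent cytotoxicity (CellTiter-Fluor), then luminescent Nrf2 signal after BugLite.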
12-LOX inh = inhibitors of human 12S-lipoxygenase ALOX12 | P18054 | Potency, µM (top dose mostly 108 µM), for inactives: at the top dose activity change, negative = inhibition, actives largely listed as inhibitors | 580,000 compounds, 1.1% hits | AID 1671190 | purified 12hLO, xylenol orange hydroperoxide absorbance; further: potency means the concentration at half of the fitted maximal effect; on the % scale 0 is the no-effect control and ±100 the full control effect
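Hydroperoxide product was detected by ferrous iron/xylenol orange as the 573 to 405 nm absorbance ratio. Arachidonic acid at 40 uM (final) was turned over for 30 min at room temperature by 150 nM human 12hLO, pH 7.0 Hepes buffer, after 15 min compound preincubation.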
LDHA inh = blocks human lactate dehydrogenase A; purified LDHA, NADH/diaphorase-resazurin fluorescence; hits give low values; activity change, % (values are at about 110 or 230 µM); 480,000 compounds, 0.15% hits; in the data active means activity change below about -30%; inconclusive means mostly about -25% to -30%;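 further: plate controls were DMSO wells for no effect and wells without enzyme for full effect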
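Remaining NADH was detected by diaphorase (0.133 mg/mL) converting 37 µM resazurin to fluorescent resorufin, read at 0 and 20 minutes. The preceding 5-minute room-temperature reaction used 2 nM LDHA, 0.2 mM sodium pyruvate and 0.06 mM NADH at pH 7.4.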
Nrf2 activator = Nrf2 pathway activation. AREc32 ARE-luciferase reporter (MCF7-derived line), luminescence, 24 h. Potency, µM (highest dose often 46.1 µM), without a hit: top-dose activation, usual class: activators. 410,000 compounds, 0.31% hits; further: potency means the concentration at half of the fitted maximal effect; % of control where 0% means no effect; nearly all actives have a fitted effect of over 65% in size
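AREc32 cells carrying an ARE-driven firefly luciferase, 1000 cells/well in OPTI-MEM with 5% FBS, dosed after overnight attachment and incubated 24 hr at 37 deg C. Steady-Glo luminescence read after 30 min at RT.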
A549 tox = kills or reduces viability of A549 cells in Nrf2 counter-screen; A549 ARE-Fluc cells, CellTiter-Fluor viability, 18-24 h; Potency, µM (titrated, usually from 46 µM), without a hit: at the highest dose activity change, negative = cytotoxicity, usual class: inhibitors; 390,000 compounds, 0.16% hits; AID 504648; further: potency means the concentration at half of the fitted maximal effect; on the % scale 0 is the no-effect control and ±100 the full control effect
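A549 ARE-Fluc cells in 5% FBS OPTI-MEM, 5000 cells/well, rested 2 h then exposed to compounds in concentration-response for 18-24 h at 37 °C. Viability by CellTiter-Fluor fluorescence (Ex 405/Em 525) after 30 min; luciferase luminescence (BugLite, 15 min, RT) read afterwards.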
Starred values were filed as active, the others as inactive; ? = inconclusive; . = no result shown; [ ] = another dose, or the depositor's remark. Unless noted, the call rests on the fitted dose curve; in most records, active means well fitted curve in the direction sought with a large enough effect; inconclusive means small, poorly fitted or top-dose-only effect, or another doubt; inactive means no such curve, though single readings can be large; an effect the other way counts as inactive or inconclusive.

SMILES	IDH1 R132H inh	Nrf2 inh	12-LOX inh	LDHA inh	Nrf2 activator	A549 tox
CCOc1cccc(CNC(=O)c2ccc3c(c2)N(S(=O)(=O)c2ccccc2)CC3)c1	.	.	36%	.	.	.
Cc1ccc(NC2c3ncccc3C(=O)N2c2ccccc2C)cc1C (centres undefined)	?	8%	10µM*	7	5%	-3%
Nc1c(C(=O)Nc2ccc(Cl)cc2F)sc2nc(-c3cccs3)ccc12	-4%	-8%	-25%	-3	5%	?
O/N=C/c1c(O)ccc2ccccc12	.	.	?	16	.	.
Cc1ccc(Cl)cc1N1CCN(C(=O)CN(C2CCCCC2)S(C)(=O)=O)CC1	3%	18µM*	0%[57.4 µM]	-1	0%	-10%
Cc1csc2ncc(C(=O)NCc3ccco3)c(=O)n12	-2%	9%	-7%	-4	11µM*	-15%[1.84 µM]
CC1(C)CC2CC(C)(CN2C(=O)CC(c2ccccc2Cl)c2c[nH]c3ccccc23)C1 (centres undefined)	.	.	8%	.	.	.
CN(Cc1ccccc1)C(=O)C1CCN(S(C)(=O)=O)CC1	1%	7%	19%	-2	-1%	-6%
CC(C)N(Cc1ccc(C(N)=O)cc1)C1CC1	.	.	1%	4	.	.
O=C1CC(c2cccc(O)c2)c2ncn(-c3ccccc3F)c2N1 (centres undefined)	.	.	?	42	.	.
CCCOc1cccc(C2C(C(=O)c3ccco3)=C(O)C(=O)N2c2nnc(C)s2)c1 (centres undefined)	20%	1%	7.9µM*	1	-1%	-19%
Cc1ccccc1OCc1n[nH]c(=S)n1Cc1ccccc1	1%	-19%	50µM*	-10	0%	5%
COc1ccc(C2CC(c3cccs3)=NN2C(=O)CSc2nc3c(cnn3-c3ccccc3)c(=O)[nH]2)cc1 (centres undefined)	-9%	16µM*	-8%	-4	-1%	-26%
CCOC(=O)c1c(C)oc2nc(C)nc(N3CCN(c4ccccc4)CC3)c12	-2%	23µM*	-3%	-3	-1%	-5%
O=C(CCN1C(=O)/C(=C/c2ccccc2Cl)SC1=S)NNC(=O)c1ccccc1O	0%	-22%	-16%	-3	0%	-7%
Cc1cc(C)c2c(N)c(-c3ccc(C#N)cc3)sc2n1	.	.	4µM*	-1	.	.
COc1ccc(Cc2n[nH]c(=S)o2)cc1	11%	2%	-7%	-6	0%	1%
S=C1NC2(CCCCC2)NN1c1ccc(Cl)cc1	.	.	?	2	.	.
CN(C)S(=O)(=O)c1cccc(NC(=O)/C=C/c2ccc(S(=O)(=O)N3CCOCC3)cc2)c1	0%	23µM*	-10%	-1	1%	-4%
COC(=O)C1=C(C(=O)c2ccc(C)cc2)C(c2cccc(F)c2)n2nnnc2N1 (centres undefined)	.	.	-7%	-12	.	.
COc1ccc(S(=O)(=O)N/N=C\c2ccc3c(c2)OCO3)c(OC)c1	11%	10µM*	147%	-2	0%	-7%
Cc1ccccc1/C=C1\Oc2ccccc2C1=O	18%	7%	-6%	5	13µM*	-5%
COC(=O)c1ccccc1NC(=O)c1cc2c(s1)-c1ccccc1OC2	-3%	8%	2%	1	-1%	7%
CC1COCCN1Cc1ccccc1C#N (centres undefined)	.	.	?	4	.	.
COc1ccc(S(=O)(=O)Nc2ccc(N3CCOCC3)cc2)cc1	-8%	?	0%	2	-1%	8%
O=C(Nc1nc(-c2ccccc2)c(C(=O)c2ccccc2)s1)c1ccc(S(=O)(=O)N2CCCCC2)cc1	0%	15µM*	-25%	2	0%	-19%
O=C(Nc1nc2c(Cl)cccc2s1)c1ccc([N+](=O)[O-])o1	14%	6%	-3%	-4	5µM*	-10%
COC(=O)c1ccc(Cn2cnc3c(cnn3-c3ccc(C)c(C)c3)c2=O)o1	0%	23µM*	-8%	-1	0%	-15%
O=c1c(O)cccc2cc(O)c(O)c(O)c12	3%	0%	13µM*	8	0%	-18%

Screening data (PubChem)
